Shown are actives, neighbours in structure and some others; about 3.5% of the full set was active somewhere.
TEAD-YAP block: TEAD-YAP interaction inhibition. HEK-TIYL cells, TEAD-Gal4/YAP UAS-luciferase luminescence. 640,000 tested, 1.4% active. inhibition, % at 9.12 µM. AID 1259422; in the data active means inhibition above about 32%;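 further: 0% = median of test compound wells and 100% = reference inhibitor wells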
FBW7 act: activators of human E3 ligase FBW7 | AID 1259310 | 650,000 tested, 0.13% active | Q969H0 | normalized activity (activation), % at 26.1 µM | AlphaScreen FBW7–phospho-cyclin E peptide binding, activator screen; in the data active means normalized activity above about 1.9%;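 further: purified mutant Fbw7 with reduced substrate affinity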
GPR151 activ: activators of human GPR151; Q8TDV0; PathHunter beta-arrestin GPR151 cells, luminescence; activation, % at 11.2 µM; 650,000 tested, 1% active; in the data active means activation above about 4.9%;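 further: 0% = median of compound wells and 100% = cells with positive control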
MITF primary: inhibitors of human MITF; O75030; AlphaScreen MITF homodimerization, bead proximity signal; inhibition, % at 2.6 µM; 650,000 tested, 0.91% active; in the data active means inhibition above about 50%;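 further: 0% = vehicle wells with protein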
* marks the source's active call; other numbers are inactive results.

SMILES	TEAD-YAP block	FBW7 act	GPR151 activ	MITF primary
O=C(Nc1ccc(O)cc1)c1sc2ccccc2c1Cl	87*	0	-2	3
CC(C)(C)C(C)(O)C#Cc1ccccc1 (stereo unspecified)	83*	0	-8	0
O=C(O)c1cccnc1Nc1ccc([N+](=O)[O-])cc1	36*	0	-6	21
NC1CC2(CCCC2)Oc2ccccc21 (stereo unspecified)	-9	0	-1	-14
C=CCn1c(C)cc(C(=O)CSc2nnc(N)s2)c1C	39*	0	-6	4
Cn1c(C2COc3ccccc3O2)nc2ccc(-c3ncnc4[nH]ccc34)cc21 (stereo unspecified)	4	2.8*	1	7
COc1ccc(S(=O)(=O)Nc2cc3c(C(C)=O)c(C)oc3c3ccccc23)cc1	69*	0	3	-3
CSc1ccc(C=C2C(=O)c3ccccc3C2=O)cc1	6	0	0	0
CCCCC(=O)NC(c1ccc(OC)c(OC)c1)c1cc([N+](=O)[O-])c2cccnc2c1O (stereo unspecified)	-8	0	2	51*
Nc1nc(SCCCC(=O)NCCO)nc2sc3c(c12)CCCC3	13	2.3*	-1	15
CN1CCN(C2CCN(c3cccc(Cl)c3)CC2)CC1CCO (stereo unspecified)	-7	0	-1	16
O=C(OCc1ccccc1)N1CCCN(CCc2ccncc2)CC1	-11	1.9*	0	5
COc1ccccc1NC(=O)N1CCC(c2nc3ccc(Cl)cc3[nH]2)CC1	80*	0	0	-3
Oc1ccc(/C=N/Nc2nnc3c(n2)[nH]c2ccccc23)c(O)c1O	-10	-1	0	111*
CC(C)(C)NC(=O)NC(=O)COC(=O)CCc1c[nH]c2ccccc12	1	0	-1	15
COc1ccc(/C(O)=C2\C(=O)C(=O)N(Cc3ccncc3)C2c2ccc(C)cc2)cc1 (stereo unspecified)	1	0	-1	6
COc1ccccc1C(=O)NNC(=S)NC(=O)c1ccc(Cl)cc1Cl	9	5.1*	0	8
COc1ccc(C(=O)Nc2ccccc2C(=O)NCCCC(=O)O)cc1	-9	2.0*	0	13
Oc1cccc(-c2cnn3c(NCc4ccco4)ccnc23)c1	89*	-1	0	-17
Cc1nc2ccccn2c1C(=O)NCc1ccccc1	-5	0	5	-2
CCc1cccc(N2C(=O)Cc3c2nc(N)c2c(N)nc(N(C)C(C)C)c(C#N)c32)c1	5	0	0	24
Cc1ccc(CCC(=O)Nc2ncc(Cc3ccccc3)s2)o1	56*	0	0	-1
Cc1cc(NC(=O)C(c2ccccc2)c2ccccc2)sn1	-13	0	2	3
CCN(CC)C(=O)C1CCCN(c2nc(NCc3nc4ccccc4[nH]3)c3ncn(-c4ccsc4)c3n2)C1 (stereo unspecified)	85*	0	1	3
CC(C)C(=O)Nc1ccc(-c2nc3cccnc3s2)cc1	87*	0	-5	12
SMILES	TEAD-YAP block	FBW7 act	GPR151 activ	MITF primary
c1ccc2[nH]c(CNc3cc(-c4ccc(N5CCOCC5)nc4)ncn3)nc2c1	-35	0	-1	-4
Cc1nc2ncnn2c(NCC2CCCCC2)c1C	1	0	4	47
CC(C)(C)n1nc2c(c1NC(=O)c1cc([N+](=O)[O-])ccc1Cl)CSC2	89*	0	2	-7
O=C(NNc1ncnc2c1cnn2-c1ccc(Cl)cc1)c1cccs1	57*	0	1	-16
O=C1Nc2cc(C(=O)N3CCN(Cc4ccc5c(c4)OCO5)CC3)ccc2NC1CSCc1ccc(F)cc1 (stereo unspecified)	48*	0	-1	3
CNC(=O)/C(C#N)=C\c1cc(C)n(-c2ccc(Br)cc2)c1C	32*	0	-1	1
COc1ccc(/C=C/C(=O)Nc2ccccc2C)cc1OC	5	0	1	11
Cc1ccc(-c2cc3c(nn2)-c2ccccc2C3=O)cc1	81*	0	-4	9
CCOC(=O)c1cc(CC)sc1NC(=O)c1cc([N+](=O)[O-])ccc1N1CCCCCC1	-2	0	0	18
Cc1cc(=O)n(C)c(=O)n1Cc1ccccc1	-6	0	-2	9
Cc1cc2[nH]c(=O)c(=O)[nH]c2cc1S(=O)(=O)N(C)Cc1ccccc1	1	0	0	5
CCOc1ccccc1-c1cc(=O)c2ccc(NC(=O)c3cccs3)cc2o1	-5	0	1	-1
COc1ccc(Cc2noc(-c3ccc(OC)c(OC)c3)n2)cc1OC	2	0	-1	4
Cc1cc(C)nc(/N=C(/NC(=O)NC2CCCCC2)Nc2ccc(F)c(Cl)c2)n1	2	0	2	11
Cc1c(NC(=O)NC(C)(C)C)sc(=S)n1C	-1	0	1	-14
Cc1c(/C=C(\C#N)c2ccccn2)cc(C#N)n1C	2	0	1	-10
O=C1OC(c2ccc([N+](=O)[O-])cc2)=N/C1=C/c1cc(Br)cs1	4	0	1	-2
Cc1ccc(/C=C/C(=O)C2C(=O)c3ccccc3C2=O)cc1	41*	0	0	-25
CN(CCN(C)/N=C/c1cc([N+](=O)[O-])ccc1O)/N=C/c1cc([N+](=O)[O-])ccc1O	0	0	1	13
CCCCn1nnnc1SCC(=O)Nc1ccc(OC)cc1	7	0	0	3
Cc1ccc(O)c(NC(=O)c2cccc(F)c2)c1	-34	0	-3	-4
CCOC(=O)N1CCN(S(=O)(=O)c2ccc(C(=O)Nc3ccc(F)cc3)cc2)CC1	41*	0	0	4
Fc1ccc(-c2csc3ncnc(NCCc4cccs4)c23)cc1	43*	0	2	4
CCc1ccc2nc(N3CCC(C(=O)N4CCCC4)CC3)sc2c1	48*	0	0	2
CCOc1ccc(/C(O)=C2/C(=O)C(=O)N(CCN3CCOCC3)C2c2ccc(N(C)C)cc2)c(C)c1 (stereo unspecified)	-2	0	0	-1
SMILES	TEAD-YAP block	FBW7 act	GPR151 activ	MITF primary
CC(C)n1c(Nc2ccccn2)nc2c(NCCOc3ccccc3)ncnc21	-29	0	2	-1
COc1ccc(C(=O)Nn2c(SCc3c(F)cccc3Cl)nc3ccccc3c2=O)cc1	79*	0	2	-12
O=S(=O)(c1cccs1)n1c(SCc2c(F)cccc2F)nc2ccccc21	-8	0	2	-6
COc1ccccc1-c1ccnc(Nc2ccc(S(N)(=O)=O)cc2)n1	34*	1	1	68*
COc1ccc(C(=O)Nn2c(SCC(=O)NCc3ccccc3)nc3ccccc3c2=O)cc1	74*	0	0	-4
CC(C)c1ccc(C2NN=C(c3ccccc3)S2)cc1 (stereo unspecified)	70*	1	-7	-6
O=[N+]([O-])c1ccc(N2CCCC2)cc1N1CCc2ccccc2C1	73*	0	0	-12
COc1cccc(CN2CCN(Cc3ccccc3Br)CC2)c1OC	-21	0	-2	35
